# Source: PubChem BioAssay AID687014 (The Scripps Research Institute Molecular Screening Center, 2013)
# Hit rate of the full screen: of about 370,000 compounds, about 6,800 (1.8%) were called active. Many of the other results were omitted from the sample, so actives are more common in it than they were. A number with no mark means an inactive call.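 How the source made its calls: active means activation above a cutoff set at the mean of all screened compounds plus 3 SD (cut at about 10% in these data); inactive means the rest.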
# Test system: Nuclear hormone receptor DAF-12 (Heterodera glycines), GAL4 fusion
# Experiment: H. glycines DAF-12 receptor agonists, primary screen, cell-based, luminescence, HEK293, GAL4 fusion, UAS-luciferase (AID 687014);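 further: 0% = DMSO wells and 100% = sodium butyrate wells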
# Conditions: HEK293 GAL4-hgDAF12 UAS-luciferase reporter, agonist luminescence; at 6.8 µM; stronger effect = higher value; normalized to butyrate control
row,SMILES,activation
1,COc1ccc(-c2csc(-c3cccs3)n2)cc1OC,14.5% (active)
2,O=C(Nc1ncccc1O)c1ccc(S(=O)(=O)N2CCCC2)cc1,26.2% (active)
3,CCOC(=O)N1CCN(Cc2oc(CO)cc(=O)c2O)CC1,1.66%
4,CCc1ccccc1S(=O)(=O)Cc1ccc(C(=O)NCCc2ccccc2)o1,-1.29%
5,CC(=O)c1ccccc1NC(=O)COC(=O)C1COc2ccccc2O1 (stereo not drawn),24.1% (active)
6,COc1ccc(NC2=CC(=S)NC(C)(C)C2)cc1,1.03%
7,COc1ccc(Nc2nc(-c3ccccc3)cs2)cc1,22.4% (active)
8,CS(=O)(=O)Nc1ccc(C(=O)N2CCCC2)cc1,-0.04%
9,CC1CC(=NNC(=O)C2COc3ccccc3O2)CC(C)(C)C1 (stereo not drawn),3.29%
10,COC(=O)c1sc(NC(=O)c2ccc(OC)cc2OC)nc1C,19.3% (active)
11,COC(CNC(=O)[C@H](Cc1ccccc1)NC1(C(=O)NC2CCCCC2)CCCCC1)OC,1.76%
12,COC(=O)[C@]12C[C@H](CC(=O)N3CCOCC3)C(=O)N(Cc3ccc(Cl)cc3Cl)C1=C[C@H](C(C)C)O[C@@H]2C1CC1,-3.62%
13,O=C(CCS(=O)(=O)Cc1ccccc1F)NCCCN1CCCCC1,0.82%
14,O=C(c1ccco1)N1CCN(C(=O)c2cc(-c3ccccc3F)no2)CC1,0.91%
15,Cc1cc2c(C)nc(N/N=C/c3ccccc3)nc2o1,4.01%
16,O=C(NCCCN1CCOCC1)c1cnn2c(-c3ccccc3)cc(-c3ccccc3)nc12,-2.14%
17,CC1=C(N2CCN(c3ncccn3)CC2)CCC1=O,1.9%
18,C[C@@H]1ON(C)[C@H]2C[C@H]3c4[nH]c5cccc(-c6ccc7c(c6)OCO7)c5c4CCN3C[C@@H]12,-2.08%
19,Cc1ccc2[nH]c(=O)c(CN(CC3COCCO3)C(=O)Nc3ccccc3C)cc2c1 (stereo not drawn),-1.5%
20,CNC(=S)N1N=C(c2ccccc2)CC1c1ccc(Br)cc1 (stereo not drawn),-1.01%
21,c1ccc(CN=C2Nc3ccccc3CS2)nc1,15% (active)
22,C#CCNC(=O)C[C@H]1C[C@@]2(C(=O)OC)C(=C[C@H](C(C)C)O[C@@H]2C2CC2)N(Cc2ccco2)C1=O,0.97%
23,CC(=O)c1ccc(Nc2nc(C(N)c3ccccc3)cs2)cc1 (stereo not drawn),2.66%
24,COC(=O)C1=C(C)N(Cc2cccc(C(F)(F)F)c2)C(=NCc2ccccc2)NC1c1ccccc1C(F)(F)F (stereo not drawn),-1.64%

row,SMILES,activation
1,COc1ccc(Cc2nc3ccc(C(=O)NCC4CCOCC4)cc3o2)cc1OC,2.3%
2,O=C(Cn1nnc(-c2ccccc2)n1)NC(=O)NC1CCCC1,4.87%
3,C[C@H](C(=O)N(C)c1ccccc1)[C@@H](O)c1ccc(Cl)cc1,1.73%
4,O=C(Nc1ccc(C2CC2(Cl)Cl)cc1)c1cccc([N+](=O)[O-])c1 (stereo not drawn),14.5% (active)
5,Fc1ccc2nc(Nc3nc4c(s3)CCCC4)sc2c1,12.8% (active)
6,O=C(NCC1CCCO1)c1cc2c(s1)CCCC2 (stereo not drawn),7.29%
7,Cc1nc(NC(=O)C(C)(C)C)sc1[N+](=O)[O-],-4.82%
8,Cc1nn(C(=O)c2ccoc2C)c(N)c1-c1ccccc1,12.5% (active)
9,O=C(CSc1nc2ccccc2c(=O)n1Cc1ccc(F)cc1)NCC1CCCO1 (stereo not drawn),0.43%
10,O=C(Nc1ccc(-c2nnc(-c3ccccc3)o2)cc1)C1CCCO1 (stereo not drawn),13.7% (active)
11,COc1ccccc1Cc1c(-c2ccc(F)cc2)nc2ccc(C)cn12,9.36%
12,COc1ccc(C2CC=C(C(=O)O)C(c3ccccc3F)N2S(=O)(=O)c2ccc(C)cc2)cc1OC (stereo not drawn),3.93%
13,O=C(O)C1C2C=CC(O2)C1C(=O)Nc1ccccn1 (stereo not drawn),0.96%
14,Cc1ccc(SCCSc2ncccn2)cc1,17.8% (active)
15,COc1cccc(C(O)Cc2nc3ccccc3n2C)c1OC (stereo not drawn),3.91%
16,COc1ccc(CSc2nnc(-c3cccc(C)c3)n2C)cc1,-0.32%
17,O=S1(=O)c2c(NCc3ccco3)cccc2Oc2ccccc2CN1Cc1cn(Cc2cccc(C(F)(F)F)c2)nn1,-3.4%
18,O=c1c2c(nc3n1CCCCC3)sc1c(O)cccc12,12.6% (active)
19,COC(=O)[C@]12C[C@H](CC(=O)NCc3cccs3)C(=O)N(CCc3ccc(OC)c(OC)c3)C1=C[C@H](C(C)C)O[C@@H]2C1CC1,1.93%
20,COc1cccc(NC(=O)CN(C)C(=O)CSC(=S)N2CCCC2)c1,2.56%
21,c1ccc(-c2csc(N3CCc4ccccc4C3)n2)cc1,4.55%
22,Cc1ccc(NC(=O)CN2CCC(C(N)=O)CC2)cc1[N+](=O)[O-],0.92%
23,Cc1cc(C)c2nc(N3CCC(C(=O)NCCN4CCOCC4)CC3)sc2c1,1.84%
24,CN(C(=O)CSc1nc(C2CC2)nc2ccccc12)c1nc(-c2ccccc2)cs1,0.14%

row,SMILES,activation
1,CC(C)Cn1c(SCC(=O)Nc2ccc(Cl)cc2F)nc(O)cc1=O,-0.64%
2,Cc1nc(N2CCOCC2)sc1C(=O)NN,-4.56%
3,CC(=O)c1ccc(S(=O)(=O)NCC2CCN(C(=O)C(=O)c3cccs3)CC2)cc1,-0.16%
4,CC1(C)N=C(N)NC(Nc2ccc(Cl)cc2)=N1,-2.03%
5,Cc1cc(C)nc(Nc2n[nH]c(-c3ccccc3N)n2)n1,12.2% (active)
6,Cc1cc(NS(=O)(=O)c2ccc(NC(=O)CSc3nnc(-c4ccc(C(C)(C)C)cc4)n3Cc3ccco3)cc2)nc(C)n1,0.44%
7,Clc1ccccc1-c1cc(COc2ccc3ccccc3c2)no1,0%
8,O=C(/C=C/c1cnc2ccccc2n1)NC1CCCCCC1,11.9% (active)
9,CC(=O)C1=C(C)N(Cc2ccc(Cl)cc2)C(=S)NC1c1ccc(F)cc1 (stereo not drawn),3.22%
10,CCCOc1ccc(Oc2c(Cl)cnn(Cc3cccc4ccccc34)c2=O)cc1,-0.9%
11,S=C(NN=Cc1ccccn1)Nc1ccccn1,14.5% (active)
12,Cc1nn(-c2ccccc2)c2[nH]c(C(F)(F)F)cc(=O)c12,0.5%
13,COc1ccc(CNC(=O)COC(=O)c2c(C)nn(-c3ccccc3)c2C)cc1OC,-3.17%
14,Cc1cc(OCc2cc(C(=O)NCc3cc(C(C)C)no3)no2)cc(C)c1Cl,15.1% (active)
15,CC(C)N(Cc1nnc(-c2ccc(Cl)cc2)o1)C(=O)C1=COCCO1,0.6%
16,O=C(C(=O)N1CCC(CNC(=O)c2cccnc2Cl)CC1)c1cccs1,1.44%
17,CCOc1ccc(N(CC(=O)Nc2c(C)n(C)n(-c3ccccc3)c2=O)S(=O)(=O)c2ccc(Cl)s2)cc1,8.38%
18,Cc1ccc(O)c(CCc2ccccc2)n1,1.33%
19,CCOC(=O)c1ccc(CS(=O)c2ccc(Cl)cc2)o1 (stereo not drawn),-2.05%
20,O=C(NCc1ccccc1)[C@H]1CCCN1C(=O)[C@@H]1CCCN1C(=O)c1ccc(Cl)cc1Cl,5.91%
21,Cc1cnc(NC(=O)c2ccccn2)s1,16.5% (active)
22,CCOC(=O)C(=O)N(Cc1ccccc1)c1ccccc1C(=O)Nc1cc(OC)ccc1OC,-2.17%
23,O=C(NCc1ccccc1)[C@H]1CCCN1C(=O)[C@H]1CCCN1C(=O)N1CCOCC1,-0.79%
24,Clc1cccc(Cc2c(-c3cccc(Cl)c3)nc3ccc(Cl)cn23)c1,6.04%

row,SMILES,activation
1,Nc1ncc(-c2cc3ccccc3oc2=O)s1,11.9% (active)
2,Cc1cc(O)cc(O)c1C(=O)Cc1cnn(-c2ccccc2)c1,-1.43%
3,OCCN1CCN(c2ncnc3c2ncn3[C@H]2CN(Cc3ccco3)C[C@@H](CO)O2)CC1,0.95%
4,CCC(C)(C)C1CCC(=NNC(=O)c2ccc(Br)o2)CC1 (stereo not drawn),7.56%
5,Cc1ccc(N)cc1CN1CCN(c2ncc(Cc3ccccc3)cn2)CC1,0.77%
6,O=C(c1cnn(-c2ccc(Cl)cc2)c1)c1ccccc1O,18.6% (active)
7,CCC(C(=O)Nc1c(C)cccc1C)n1c(-c2cc(C)cs2)nc2ccccc21 (stereo not drawn),2.55%
8,N#CCSc1nc2ccc(N3CCOCC3)cc2c(=O)n1CCc1ccccc1,-1.34%
9,COC(=O)c1ccccc1Oc1c(F)c(F)nc(N2CCOCC2)c1F,-0.09%
10,O=C(O)Cn1cnc2c(NCc3ccccc3)ncnc21,1.82%
11,COc1ccc(C(=O)NNC(=O)c2cnccn2)cc1[N+](=O)[O-],2.33%
12,C=CCN1C(=O)[C@@H](CC(=O)N2CCN(C(=O)c3ccco3)CC2)[C@]2(C(=O)OC)CCCCC=C12,0.44%
13,COC(=O)c1cc2c(N)c(C(=O)c3ccc(Cl)cc3)sc2nc1C(OC)OC,-0.74%
14,CSc1ccc(/C=N/NC(=O)c2cccc(Cl)c2)cc1,15.8% (active)
15,CC(=O)c1ccc(NC(=O)c2cc(-c3cccs3)on2)cc1,1.57%
16,CCN(CC(=O)NCCc1ccccc1)S(=O)(=O)c1ccc(C)cc1,-0.97%
17,O=C(c1cc(COc2cccc(C(F)(F)F)c2)on1)N1CCSCC1,-1.54%
18,CCN1C(=O)N[C@@H]2C[C@H](C(=O)N3CCCC3)[C@H](C)[C@H](c3ccccc3)C[C@@H]21,5.37%
19,CN(Cc1c(F)cccc1Cl)C(=O)CNC(=O)c1ccc2c(c1)OCO2,7.57%
20,CCN(CC)S(=O)(=O)c1cccc(NC(=O)c2ccc(S(=O)(=O)N3CCCC3)cc2)c1,-4.53%
21,COC(=O)[C@]12C[C@H](CC(=O)NCCCN3CCCC3=O)C(=O)N(CCc3ccc(OC)c(OC)c3)C1=C[C@H](COCc1ccccc1)O[C@@H]2C,4.36%
